# This excerpt belongs to a sample that is enriched for hits.
# mHTT CaM bind – mHTT-calmodulin interaction abrogation; P42858; AlphaScreen His-mHTT/GST-CaM binding, luminescence; inhibition, % at 15 µM; actives 3.6% (n = 190,000)
# Pf apPOL inh – Pf-apPOL DNA polymerase inhibition | Recombinant Pf-apPOL, molecular beacon fluorescence, 1.5 h | inhibition, % at 10 µM | actives 0.25% (n = 210,000) | AID 1794808
# Hits are given with their value; . = inactive; / = not tested or not shown. Rule as the data show it: active = inhibition above about 50%; inactive = the rest.
SMILES,mHTT CaM bind,Pf apPOL inh
CCOC(=O)C(C)Oc1ccc2c(c1)OC(=Cc1cccc([N+](=O)[O-])c1)C2=O (stereo unspecified),.,.
COc1cccc(C2CC(c3ccccc3Cl)n3nc(N)nc3N2)c1 (stereo unspecified),.,.
CCN(CC)c1ccc(/C=C(\C#N)c2[nH]nc(N)c2C#N)c(OC)c1,60,.
Nc1ccc2nc(-c3cc(Cl)c(N)c(Cl)c3)[nH]c2c1,54,.
O=C(COc1ccc(Cl)cc1Cl)Nc1nnc(Cc2ccc3c(c2)OCO3)o1,92,.
COc1cc(/C=C(\C#N)c2nc3ccccc3[nH]2)cc(Br)c1O,.,.
CC1NC2(C(=O)N(C/C=C/c3ccccc3)c3ccccc32)C2C(=O)N(c3ccccc3)C(=O)C12 (stereo unspecified),.,.
Cc1c(N(Cc2ccccc2)C(=O)c2ccc([N+](=O)[O-])cc2)c(=O)n(-c2ccccc2)n1C,.,.
Cc1ccc(S(=O)(=O)N2CCC(CCNC(=O)Nc3ccccc3)CC2)cc1,53,.
O=C(Nc1nnc(C2CC(=O)N(c3ccc(F)cc3)C2)o1)c1cccc(F)c1 (stereo unspecified),.,.
CC(=O)NC(c1ccc([N+](=O)[O-])cc1)c1ccc2cccnc2c1O (stereo unspecified),100,.
NNC(=O)CNC(=O)c1ccccc1,.,62
CCOC(=O)C1CCc2sc(NC(=O)C3CN(c4nc5ccccc5s4)C3)nc21 (stereo unspecified),.,.
NC(=O)c1c2c(nc3ccc(F)cc13)CCCC2,.,.
COc1cc(C)c(CNCc2cc(OC)c(OC)c(OC)c2)cc1C,.,.
N#C/C(=C\c1ccc([N+](=O)[O-])cc1)c1nc(-c2ccc(Cl)cc2Cl)cs1,.,.
Fc1ccc(NCc2nc3ccccc3n2Cc2ccccc2)cc1,50.0,.
Cc1cccc(N2N=NC3C(=O)N(c4ccc(F)cc4)C(=O)C32)c1 (stereo unspecified),.,.
Nc1ccc2cc(Br)c3ccccc3c2c1,59.2,/
Cc1cc(-c2cc(Cl)ccc2O)n[nH]1,.,.
Cc1ccc(-c2nnc(N3CCC(C(=O)NCCN4CCCCCC4)CC3)o2)cc1,.,.
N#CC1=C(N)Oc2n[nH]c(-c3ccc(F)cc3)c2C12C(=O)N(CC(=O)O)c1ccccc12 (stereo unspecified),.,.
O=C(Cc1cccs1)NCc1cccnc1Oc1ccccc1,.,.
COc1cccc(-c2nc(=S)c3c([nH]2)Oc2c(cccc2OC)C3)c1O,53,.
Cc1ccc(NC(=O)C2c3ccccc3C(=O)N(C)C2c2c[nH]c3ccccc23)c(Cl)c1 (stereo unspecified),87,.
SMILES,mHTT CaM bind,Pf apPOL inh
COc1ccc(CC(=O)N2CCc3c(c(C(=O)NCc4ccc(F)cc4)nn3C)C2)cc1,74,.
CCOc1cccc(/C=C2\C(=O)NN(c3ccc(CC)cc3)C2=O)c1O,.,.
CSc1ccc(C2Oc3nc(SC)nnc3-c3ccccc3N2C(C)=O)cc1 (stereo unspecified),.,.
NNC(=O)c1csc2c1CCCC2,.,/
COc1ccc(C=C2Oc3cc(OC(=O)C(C)C)cc(C)c3C2=O)cc1OC,.,.
COc1cc(C(=O)NCCC2CCN(C(=O)c3ccc(C)cc3)CC2)cc(OC)c1OC,.,.
O=C(Nc1ccccc1C(=O)O)c1cccc(C(=O)Nc2ccccc2C(=O)O)c1,69.8,.
O=C(CC(NCc1ccco1)C(=O)O)Nc1ccccc1F (stereo unspecified),.,.
COc1cccc(C2CC(c3ccc(Cl)cc3Cl)n3nc(N)nc3N2)c1 (stereo unspecified),52,.
COc1cc(C(CCN2CCCCC2)c2c(OC)cc(OC)c3c(-c4ccccc4)cc(=O)oc23)cc(OC)c1OC (stereo unspecified),66.8,.
CC(C)CCNC(=O)CCC(=O)N1CC2CCCN2c2ccccc21 (stereo unspecified),.,.
CC(C)C(=O)N1CCN(Cc2noc(-c3ccc(F)cc3)n2)CC1,.,.
CCOc1ccccc1C1CC(c2ccccc2)Nc2ncnn21 (stereo unspecified),.,.
O=C(CCc1ccc2nc[nH]c2c1)Nc1cccc(Cl)c1,.,.
COc1cccc(C=Nc2cccc(C(F)(F)F)c2)c1O,.,.
Cc1ccc(NC(=O)N2CCC(n3cnc4ccc(C)cc4c3=O)CC2)c(Cl)c1,.,.
Cc1cccc(N2C(=O)CSC2c2ccccc2C(F)(F)F)c1 (stereo unspecified),.,.
CC(C)NC(=O)c1cccnc1SCc1ccccc1Cl,.,.

# Screens deposited in PubChem by University of Kansas High Throughput Screening Laboratory.
